# High-throughput results (PubChem)
# Dicer inh – human Dicer pre-microRNA cleavage inhibition; hit rate 6% among 47,000; Q9UPY3; z-score at 25 µM; cat-ELCCA pre-miR-21 Dicer processing, chemiluminescence; stronger effect = higher value; in the data active = z-score above about 3, passing the limit was not always enough;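 also: higher signal means more uncleaved substrate so more Dicer inhibition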
# Hits are given with their value; i = inactive. Shown is part of a subset that was picked to be rich in hits.
SMILES,Dicer inh
Cc1[nH]c2ccccc2c1C(=O)CN1CCN(Cc2ccc3c(c2)OCO3)CC1,3.3
O=C1C(=O)N(CCCn2ccnc2)C(c2ccccc2)/C1=C(\O)c1ccc(Br)cc1 (centres undefined),i
O=c1c(Nc2ccccc2)c(Nc2ccccc2)c1=O,7.33
Cc1ccc(C)c(Nc2nc(-c3cccnc3)cs2)c1,3.3
COc1ccc(C2CC(=O)C3=C(C2)Nc2ccccc2NC3c2ccc(Cl)cc2)cc1 (centres undefined),i
Cc1ccc(C)n1-c1ccc(C2(O)CCSc3ccc(F)cc32)cc1 (centres undefined),4
Nc1ncnc2c1ncn2[C@@H]1O[C@H](CO)[C@H](O)C1O (some centres undefined),i
CN1[C@@H]2CC(OC(=O)[C@H](CO)c3ccccc3)C[C@H]1[C@@H]1O[C@@H]12 (some centres undefined),i
O=C(CSCSCC(=O)NCc1ccccc1)NCc1ccccc1,i
c1ccc(C2Oc3ccccc3C3CC(c4cccnc4)=NN32)cc1 (centres undefined),i
CCc1ccc(C2C(C(=O)OC)=C(C)NC3=C2C(=O)CC(C)(C)C3)s1 (centres undefined),i
CN1C(=O)C2(/C(=C(/O)c3ccc(F)cc3)C(=O)C(=O)N2CCN2CCOCC2)c2ccccc21 (centres undefined),i
Cc1ccnc(NC(c2cccc(F)c2)c2ccc3ccc(C)nc3c2O)c1 (centres undefined),6.1
Cc1c(Cl)cccc1Nc1n[nH]c(=S)s1,i
c1ccc(-c2noc(CSc3nnc(-c4cccs4)n3-c3ccccc3)n2)cc1,3.6
COC(=O)c1cc(C#N)c(SCc2ccc(Cl)cc2)nc1C(OC)OC,i
COc1cc(-c2nc3cc(Cl)ccc3c(=O)o2)ccc1OC(C)=O,i
CCN(CC)Cc1nc2ccccc2[nH]1,3.4
O=C1C(=O)N(c2nncs2)C(c2cccs2)/C1=C(/O)c1ccc(F)cc1 (centres undefined),i
CC(C)c1ccc(NC(=S)NNC(=S)NC2CC3CCC2C3)cc1 (centres undefined),i
CCN(CCS(=O)(=O)c1ccccc1)S(=O)(=O)c1ccc(Cl)cc1,i
Cc1cc(C)c2c(C)nn(-c3ccc(C)c(C)c3)c2n1,i
O=C(CCSc1nnc(NC2=NS(=O)(=O)c3ccccc32)s1)Nc1ccccc1,3.2
COc1cccc2c1OC(C(C)C)N1N=C(c3ccccc3O)CC21 (centres undefined),i
Cc1c2n(c3ccccc13)CC/C2=N\Nc1ccccc1,i
SMILES,Dicer inh
O=C(/C=C/Sc1ccccn1)c1ccc(Br)cc1,3.03
N=C(N)SCc1cccc(CSC(=N)N)c1F,i
CCOC(=O)C1CCN(C(=O)C2Cc3ccccc3N2C(=O)OCc2ccccc2)CC1 (centres undefined),i
CCOC(=O)CNC(=O)c1cccnc1SC,i
Cc1nonc1NC(=O)OC1CCCCC1,3.42
COc1ccc(C2Nc3ccc(Br)cc3C(c3ccccc3)N2CC(=O)O)cc1 (centres undefined),i
Cc1ccc(C2OC3(C(=O)c4ccccc4C3=O)C3C(=O)N(Cc4ccccc4)C(=O)C23)cc1 (centres undefined),i
CN(C)C(=O)Oc1cccc([N+](C)(C)C)c1,i
FC(F)(F)c1cnc(/N=C/N2CCOCC2)c(Cl)c1,i
O=[N+]([O-])c1ccc2c3c(ccc(Br)c13)CC2,3.34
C=CCNC(=S)N1CCc2c([nH]c3ccccc23)C1C(F)(F)F (centres undefined),i
O=C1c2ccccc2C2(c3cc(C(F)(F)F)cc(C(F)(F)F)c3)NCCN12 (centres undefined),i
CCCCCOC(=O)C1=C(C)NC2=C(C(=O)CCC2)C1c1ccc(OC(C)=O)cc1 (centres undefined),i
Nc1nc2ccc(Oc3ccc4nc(N)sc4c3)cc2s1,3.7
O=S(=O)(c1ccc2c(c1)Cc1cc(S(=O)(=O)N3CCCCC3)ccc1-2)N1CCCCC1,i
Fc1ccc(N(Cc2ccc3c(c2)OCO3)C(=S)Nc2cccc(C(F)(F)F)c2)cc1,i
COCCCNC(=S)N/N=C/c1cccc(OC)c1O,4.2
Cc1cc(Cl)ccc1NC(=S)NN,3.4
CCOC(=O)C1=C(C)Nc2nc3ccccc3n2C1/C=C/c1ccccc1 (centres undefined),3.83
CCCCCSc1nnc2c(n1)OC(c1cccnc1)N(C(C)=O)c1ccccc1-2 (centres undefined),i
CCN1C(=O)c2cccc3c(NC(=O)c4ccccc4Cl)ccc1c23,i
O=C(Cn1c(=O)sc2ccccc21)Nc1nc(-c2ccc(Br)cc2)cs1,i
CCCCCCCCSc1nnc(/N=C/NO)s1,i
CC(C)(C)NC(=O)c1cc2ccccc2o1,4.18
CCOC(=O)c1[nH]c(Cc2[nH]c(C(=O)OCC)c(C)c2C)c(C)c1C,i
SMILES,Dicer inh
c1ccc2[nH]c(CCCc3nc4ccccc4[nH]3)nc2c1,i
CC(C)n1cc(-c2nc(-c3ccc(Cl)cc3)cs2)c(=O)n(Cc2ccccc2)c1=O,i
CC1CC(Nc2ccccc2)c2ccccc2N1S(=O)(=O)c1ccc(Br)cc1 (centres undefined),i
CCOC(=O)COc1ccc(F)cc1C(=O)c1ccn2nc(-c3ccc(F)cc3)cc2n1,i
N#Cc1ccc(CSC2=NCCN2)cc1,i
Cc1ccc2c(c1)N(C(=O)NC1CCCCC1)C(C)(C)CC2C (centres undefined),3.2
C[C@H]1O[C@@H](n2cc(F)c(=O)[nH]c2=O)[C@H](O)[C@@H]1O,3.1
N#CC(=Nc1ccc2c(c1)OCCO2)C1=C(O)c2ccccc2C1=O,i
C=CCSc1nnc(-c2oc3nc(-c4ccccc4)cc(-c4ccccc4)c3c2N)n1C,i
Cc1onc(-c2c(Cl)cccc2Cl)c1NC(=O)N=S(C)(=O)c1ccc(Cl)cc1 (centres undefined),i
Cc1ccc(-c2nc(NC(=O)CSc3nnc(C)s3)ns2)cc1,i
CCCCc1c(C)nc(SC)[nH]c1=O,5.3
CC(C)c1nnc(N2C(=O)c3oc4ccccc4c(=O)c3C2c2cccc(O)c2)s1 (centres undefined),i
Cc1cc(C)c(C)c(C(=O)/C=C/C(=O)O)c1C,i
Cc1cccc(NS(=O)(=O)c2ccc3c4c(cccc24)C(=O)N3)c1C,i
CCOC(=O)c1c(NC(C)=O)sc2c(O)c(Sc3ccccc3)ccc12,4.1
Cc1ccc(Nc2n[nH]c(=S)s2)c(C)c1,i
Cc1nc(N2CCOCC2)nc(NCc2ccccc2)c1[N+](=O)[O-],i
Cc1ccc(-c2noc(CC3CCCCC3)n2)cc1,i
NC(=O)c1cccnc1OCC(F)(F)F,i
COc1ccc(OC)c(/C=N/NC(=O)N/N=C/c2cc(OC)ccc2OC)c1,i
CC1CCN(C(=O)N2c3ccccc3Sc3ccccc32)CC1,i
CNc1ccc(Br)cc1-c1nc2ccccc2[nH]c1=O,i
O=C1c2ccccc2S(=O)(=O)N1Cc1nc2ccccc2s1,i
COc1ccc(COC(=O)C2=C(C)NC3=C(C(=O)CC(C)(C)C3)C2c2ccc(F)c(F)c2)cc1 (centres undefined),i
SMILES,Dicer inh
C(=N\Nc1ccc2ccccc2n1)/c1ccccn1,i
CCOC(=O)c1noc(C)c1-c1csc(-c2ccccc2)n1,i
CN(C)CCCN1C(=O)C(O)=C(C(=O)c2cccs2)C1c1ccncc1 (centres undefined),i
CCCCNc1cc(F)nc(N)n1,i
CCCN1c2ccccc2C(=C2SC(C(=O)OC)=C(C(=O)OC)S2)C(=S)C1(C)C,i
O=C(c1ccccc1)c1nn(-c2ccc(Cl)cc2)ccc1=O,i
Cc1ccc(Cl)cc1N1C(=O)CC(C)(C)CC1=O,i
O=c1[nH]nc(Sc2ccc(C(F)(F)F)cc2[N+](=O)[O-])n1-c1ccccc1C(F)(F)F,i
Fc1cc(Cl)ccc1CSc1nc2ncccc2[nH]1,i
Cc1ccc(NC(=O)C2Sc3nnc(C)n3NC2c2ccc(F)cc2)c(Br)c1 (centres undefined),i
O=C(CSc1nnc2c(n1)-c1cccc3cccc-2c13)Nc1ccc(Br)cn1,i
S=C(N/N=C/c1cccc2ccccc12)Nc1c(Cl)cccc1Cl,i
CCC(Sc1nnc2c3ccccc3n(C)c2n1)C(=O)NC(C)c1ccccc1 (centres undefined),i
COc1cc2cc(OCc3c(F)cccc3Cl)nc(C)c2cc1OC,i
CCSc1nc(N2CCCC2)c2c(c1C#N)CC(C)(C)OC2,i
Nc1nc2ccc(CC(=O)O)cc2s1,i
